Experimental data published in publication PMC7862700, “An all-to-all approach to the identification of sequence-specific readers for epigenetic DNA modifications on cytosine”.

Assays:
Experiment in all cases: DAPPL (digital affinity profiling via proximity ligation, sequencing); 10 mM Tris-HCl pH 7.5, 50 mM NaCl, 1 mM DTT, 4% glycerol, room temperature, 30 min; GST-TFs on glutathione beads, 16-mer random dsDNA library, 0.1% formaldehyde crosslink after washing; high values mean tight binding
FLI1 = target: T1, FLI1 (Homo sapiens, UniProt Q01543 1-452); conditions: protein: recombinant; tags: N-terminal GST; dsDNA, one strand shown
T1 sequence: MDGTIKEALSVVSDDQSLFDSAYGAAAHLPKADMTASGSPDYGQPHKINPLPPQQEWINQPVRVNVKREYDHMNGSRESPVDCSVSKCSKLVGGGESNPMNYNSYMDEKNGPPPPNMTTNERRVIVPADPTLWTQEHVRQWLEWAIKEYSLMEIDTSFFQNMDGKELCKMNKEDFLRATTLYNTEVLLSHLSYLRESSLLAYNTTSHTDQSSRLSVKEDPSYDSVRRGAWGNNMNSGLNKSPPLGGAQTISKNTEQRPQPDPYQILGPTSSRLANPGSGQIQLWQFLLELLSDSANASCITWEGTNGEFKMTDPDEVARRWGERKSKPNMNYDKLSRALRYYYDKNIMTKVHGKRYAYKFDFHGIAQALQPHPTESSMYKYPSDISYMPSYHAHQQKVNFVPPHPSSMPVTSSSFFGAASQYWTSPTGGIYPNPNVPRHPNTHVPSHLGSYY
Outline: (§1)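 Beads coated with glutathione captured GST-fused human transcription factors that had been expressed in yeast, and the factors were then given DNA barcodes and pooled with a tag-only sample. The pools were incubated with 200 nmole of a random double-stranded 16-mer DNA library in Tris/NaCl/DTT/glycerol buffer for 30 min at room temperature, washed, crosslinked with 0.1% formaldehyde and proximity-ligated with BsaI/T4 ligase at 37 °C for 1 h. PCR amplification and Illumina NextSeq500 sequencing came last. Binding signal is each hexamer's read frequency for a factor divided by its frequency for the tag-only sample.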

ELK1 = target: T2, ELK1 (Homo sapiens, UniProt P19419 1-428); conditions: protein: recombinant; tags: N-terminal GST; dsDNA, one strand shown
T2 sequence: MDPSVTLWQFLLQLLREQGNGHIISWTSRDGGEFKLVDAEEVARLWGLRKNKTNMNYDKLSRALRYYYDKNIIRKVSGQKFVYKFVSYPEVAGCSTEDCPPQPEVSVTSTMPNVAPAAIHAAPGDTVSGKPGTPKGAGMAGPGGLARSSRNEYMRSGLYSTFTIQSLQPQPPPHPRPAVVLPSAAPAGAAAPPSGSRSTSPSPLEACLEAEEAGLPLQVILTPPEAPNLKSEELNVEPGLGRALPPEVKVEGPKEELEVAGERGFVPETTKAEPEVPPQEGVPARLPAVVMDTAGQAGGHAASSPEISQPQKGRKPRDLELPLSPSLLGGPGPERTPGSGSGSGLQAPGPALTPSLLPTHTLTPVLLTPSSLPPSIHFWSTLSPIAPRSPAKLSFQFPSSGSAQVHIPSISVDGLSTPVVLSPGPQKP
Outline: as §1

GABPA = target: T3, GABPA (Homo sapiens, UniProt Q06546 1-454); conditions: protein: recombinant; tags: N-terminal GST; dsDNA, one strand shown
T3 sequence: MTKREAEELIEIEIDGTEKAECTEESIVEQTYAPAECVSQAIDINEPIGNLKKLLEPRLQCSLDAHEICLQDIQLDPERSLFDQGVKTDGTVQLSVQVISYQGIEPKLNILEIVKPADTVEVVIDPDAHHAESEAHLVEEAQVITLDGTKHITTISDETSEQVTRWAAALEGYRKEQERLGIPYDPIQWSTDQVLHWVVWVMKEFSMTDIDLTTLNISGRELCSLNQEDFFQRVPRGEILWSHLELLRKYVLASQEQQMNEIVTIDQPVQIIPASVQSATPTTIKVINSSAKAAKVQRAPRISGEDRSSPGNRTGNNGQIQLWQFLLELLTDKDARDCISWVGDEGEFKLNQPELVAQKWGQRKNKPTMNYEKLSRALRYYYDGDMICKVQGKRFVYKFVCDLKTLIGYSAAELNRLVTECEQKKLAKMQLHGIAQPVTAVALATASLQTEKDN
Outline: as §1

ERG = target: T4, ERG (Homo sapiens, UniProt P11308 1-479); conditions: protein: recombinant; tags: N-terminal GST; dsDNA, one strand shown
T4 sequence: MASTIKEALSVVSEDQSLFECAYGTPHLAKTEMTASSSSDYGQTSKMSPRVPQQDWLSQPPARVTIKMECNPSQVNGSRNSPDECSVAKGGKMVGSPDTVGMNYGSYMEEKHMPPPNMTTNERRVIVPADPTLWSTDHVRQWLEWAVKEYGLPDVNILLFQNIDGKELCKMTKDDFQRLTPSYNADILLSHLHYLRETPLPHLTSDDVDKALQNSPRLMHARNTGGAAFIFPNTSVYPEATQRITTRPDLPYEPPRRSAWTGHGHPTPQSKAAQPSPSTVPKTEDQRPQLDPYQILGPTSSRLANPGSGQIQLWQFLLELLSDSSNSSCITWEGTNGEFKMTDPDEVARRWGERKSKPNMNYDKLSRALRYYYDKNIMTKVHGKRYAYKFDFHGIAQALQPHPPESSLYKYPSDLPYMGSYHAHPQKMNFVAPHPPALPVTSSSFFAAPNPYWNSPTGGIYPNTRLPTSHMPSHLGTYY
Outline: as §1

ELF1 = ELF1 (Homo sapiens, UniProt P32519 1-619); conditions: protein: recombinant; tags: N-terminal GST; dsDNA, one strand shown
Outline: as §1

EHF = target: T5, EHF (Homo sapiens, UniProt Q9NZC4 1-300); conditions: protein: recombinant; tags: N-terminal GST; dsDNA, one strand shown
T5 sequence: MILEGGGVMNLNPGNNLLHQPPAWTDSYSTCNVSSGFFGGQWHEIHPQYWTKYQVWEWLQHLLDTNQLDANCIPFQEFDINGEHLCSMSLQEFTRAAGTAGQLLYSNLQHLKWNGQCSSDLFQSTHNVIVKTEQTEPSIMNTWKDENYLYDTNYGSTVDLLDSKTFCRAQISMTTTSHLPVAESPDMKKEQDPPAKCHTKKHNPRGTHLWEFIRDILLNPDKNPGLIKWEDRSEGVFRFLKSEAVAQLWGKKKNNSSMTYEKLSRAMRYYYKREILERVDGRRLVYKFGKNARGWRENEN
Outline: as §1

SPI1 = SPI1 (Homo sapiens, UniProt P17947 1-270); conditions: protein: recombinant; tags: N-terminal GST; dsDNA, one strand shown
Outline: as §1

SPIB = SPIB (Homo sapiens, UniProt Q01892 1-262); conditions: protein: recombinant; tags: N-terminal GST; dsDNA, one strand shown
Outline: as §1

ELK3 = target: T6, ELK3 (Homo sapiens, UniProt P41970 1-407); conditions: protein: recombinant; tags: N-terminal GST; dsDNA, one strand shown
T6 sequence: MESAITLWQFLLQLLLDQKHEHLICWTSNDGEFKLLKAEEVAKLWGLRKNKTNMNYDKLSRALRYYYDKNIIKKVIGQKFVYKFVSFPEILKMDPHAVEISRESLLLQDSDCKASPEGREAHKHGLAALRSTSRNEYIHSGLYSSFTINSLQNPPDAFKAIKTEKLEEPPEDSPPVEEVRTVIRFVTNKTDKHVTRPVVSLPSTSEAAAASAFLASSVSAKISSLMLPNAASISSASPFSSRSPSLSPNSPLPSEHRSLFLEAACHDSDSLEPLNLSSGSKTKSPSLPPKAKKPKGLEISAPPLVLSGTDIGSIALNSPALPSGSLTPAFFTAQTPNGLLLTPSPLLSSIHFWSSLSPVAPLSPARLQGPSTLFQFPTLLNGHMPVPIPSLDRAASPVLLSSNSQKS
Outline: as §1

FEV = target: T7, FEV (Homo sapiens, UniProt Q99581 1-238); conditions: protein: recombinant; tags: N-terminal GST; dsDNA, one strand shown
T7 sequence: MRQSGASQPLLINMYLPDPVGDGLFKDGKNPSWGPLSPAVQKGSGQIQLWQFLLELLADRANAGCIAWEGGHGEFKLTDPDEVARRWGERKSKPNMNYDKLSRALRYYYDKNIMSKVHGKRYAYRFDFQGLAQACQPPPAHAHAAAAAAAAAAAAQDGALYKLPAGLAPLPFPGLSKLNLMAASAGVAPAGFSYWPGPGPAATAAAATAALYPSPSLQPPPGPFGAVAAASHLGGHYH
Outline: as §1

ETV5 = ETV5 (Homo sapiens, UniProt P41161 1-510); conditions: protein: recombinant; tags: N-terminal GST; dsDNA, one strand shown
Outline: as §1

HSF1 = HSF1 (Homo sapiens, UniProt Q00613 1-529); conditions: protein: recombinant; tags: N-terminal GST; chain copies: 3; dsDNA, one strand shown
Outline: as §1

SPIC = target: T8, SPIC (Homo sapiens, UniProt Q8N5J4 1-248); conditions: protein: recombinant; tags: N-terminal GST; dsDNA, one strand shown
T8 sequence: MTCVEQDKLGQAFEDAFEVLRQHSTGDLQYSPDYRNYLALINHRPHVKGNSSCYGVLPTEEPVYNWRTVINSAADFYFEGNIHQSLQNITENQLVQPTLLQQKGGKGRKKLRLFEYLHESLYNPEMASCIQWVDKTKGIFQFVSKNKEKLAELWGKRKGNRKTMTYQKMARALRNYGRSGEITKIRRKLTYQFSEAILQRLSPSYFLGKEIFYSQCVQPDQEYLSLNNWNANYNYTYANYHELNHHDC
Outline: as §1

ELK4 = target: T9, ELK4 (Homo sapiens, UniProt P28324-2 1-405); conditions: protein: recombinant; tags: N-terminal GST; dsDNA, one strand shown
T9 sequence: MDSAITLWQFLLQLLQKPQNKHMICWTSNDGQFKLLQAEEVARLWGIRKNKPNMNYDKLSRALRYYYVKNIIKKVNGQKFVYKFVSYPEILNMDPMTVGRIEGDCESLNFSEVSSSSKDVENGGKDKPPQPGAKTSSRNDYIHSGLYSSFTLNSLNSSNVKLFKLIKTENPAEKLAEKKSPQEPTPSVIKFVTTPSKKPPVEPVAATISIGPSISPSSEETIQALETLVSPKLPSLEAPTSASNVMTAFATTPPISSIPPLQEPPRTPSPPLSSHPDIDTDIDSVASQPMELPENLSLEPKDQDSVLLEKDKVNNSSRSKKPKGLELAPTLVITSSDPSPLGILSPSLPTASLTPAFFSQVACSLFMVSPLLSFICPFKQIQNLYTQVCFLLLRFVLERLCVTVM
Outline: as §1

ETV2 = target: T10, ETV2 (Homo sapiens, UniProt O00321 1-342); conditions: protein: recombinant; tags: N-terminal GST; dsDNA, one strand shown
T10 sequence: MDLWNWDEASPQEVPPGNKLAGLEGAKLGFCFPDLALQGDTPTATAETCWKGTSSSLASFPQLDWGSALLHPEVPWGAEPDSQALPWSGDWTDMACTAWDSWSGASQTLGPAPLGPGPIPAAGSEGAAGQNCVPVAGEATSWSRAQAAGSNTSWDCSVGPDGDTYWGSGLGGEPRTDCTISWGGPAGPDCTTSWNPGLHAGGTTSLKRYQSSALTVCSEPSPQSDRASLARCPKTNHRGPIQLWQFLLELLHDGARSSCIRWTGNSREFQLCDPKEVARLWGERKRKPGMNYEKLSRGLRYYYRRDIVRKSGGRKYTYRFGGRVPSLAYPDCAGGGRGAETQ
Outline: as §1

CRX = CRX (Homo sapiens, UniProt O43186 1-299); conditions: protein: recombinant; tags: N-terminal GST; dsDNA, one strand shown
Outline: as §1

ETV1 = ETV1 (Homo sapiens, UniProt P50549 1-477); conditions: protein: recombinant; tags: N-terminal GST; dsDNA, one strand shown
Outline: as §1

HSF1, sequence (Q00613 whole entry): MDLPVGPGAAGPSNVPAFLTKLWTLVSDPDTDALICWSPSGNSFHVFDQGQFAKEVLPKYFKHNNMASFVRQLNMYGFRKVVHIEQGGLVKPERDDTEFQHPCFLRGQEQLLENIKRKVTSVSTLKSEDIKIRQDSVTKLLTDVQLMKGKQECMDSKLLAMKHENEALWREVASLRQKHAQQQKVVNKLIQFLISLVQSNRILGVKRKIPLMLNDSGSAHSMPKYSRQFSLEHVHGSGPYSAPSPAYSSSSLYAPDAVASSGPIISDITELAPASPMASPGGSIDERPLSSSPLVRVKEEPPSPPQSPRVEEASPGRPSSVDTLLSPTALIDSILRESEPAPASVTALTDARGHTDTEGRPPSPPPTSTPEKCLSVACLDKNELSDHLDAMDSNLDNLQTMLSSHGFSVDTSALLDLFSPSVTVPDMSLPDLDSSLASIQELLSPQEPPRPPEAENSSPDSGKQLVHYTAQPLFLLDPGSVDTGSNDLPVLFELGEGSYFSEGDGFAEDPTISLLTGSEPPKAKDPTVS
ETV5, sequence (P41161 whole entry): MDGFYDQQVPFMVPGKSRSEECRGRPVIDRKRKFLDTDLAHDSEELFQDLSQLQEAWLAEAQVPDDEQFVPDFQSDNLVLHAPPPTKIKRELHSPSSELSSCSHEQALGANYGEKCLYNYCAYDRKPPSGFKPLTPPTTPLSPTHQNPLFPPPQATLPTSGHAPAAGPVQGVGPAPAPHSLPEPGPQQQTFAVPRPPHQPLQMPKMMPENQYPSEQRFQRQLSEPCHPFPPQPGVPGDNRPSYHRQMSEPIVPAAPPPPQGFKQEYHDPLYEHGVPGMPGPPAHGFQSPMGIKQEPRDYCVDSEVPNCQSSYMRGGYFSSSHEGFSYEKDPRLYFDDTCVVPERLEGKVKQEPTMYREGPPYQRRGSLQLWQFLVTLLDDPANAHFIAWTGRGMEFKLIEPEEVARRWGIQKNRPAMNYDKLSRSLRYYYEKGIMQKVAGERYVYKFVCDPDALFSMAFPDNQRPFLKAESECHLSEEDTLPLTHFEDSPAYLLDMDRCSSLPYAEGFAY
ELF1, sequence (P32519 whole entry): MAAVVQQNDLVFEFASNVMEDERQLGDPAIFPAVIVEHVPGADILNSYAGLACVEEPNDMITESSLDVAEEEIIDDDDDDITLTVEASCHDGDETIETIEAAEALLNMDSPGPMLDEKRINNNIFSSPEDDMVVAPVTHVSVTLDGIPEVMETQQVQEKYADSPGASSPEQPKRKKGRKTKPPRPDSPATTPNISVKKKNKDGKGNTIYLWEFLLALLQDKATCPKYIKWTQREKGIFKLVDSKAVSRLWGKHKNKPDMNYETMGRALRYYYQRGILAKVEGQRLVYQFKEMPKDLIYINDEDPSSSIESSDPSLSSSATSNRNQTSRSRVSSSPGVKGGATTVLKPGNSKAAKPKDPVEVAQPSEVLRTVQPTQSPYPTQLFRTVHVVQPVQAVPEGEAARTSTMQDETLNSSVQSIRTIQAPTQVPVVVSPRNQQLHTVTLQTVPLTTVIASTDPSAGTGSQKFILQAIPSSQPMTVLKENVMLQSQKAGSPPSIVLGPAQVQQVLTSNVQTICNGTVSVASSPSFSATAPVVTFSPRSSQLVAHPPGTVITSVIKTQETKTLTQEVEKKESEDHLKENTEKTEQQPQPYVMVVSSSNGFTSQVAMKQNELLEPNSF
CRX, sequence (O43186 whole entry): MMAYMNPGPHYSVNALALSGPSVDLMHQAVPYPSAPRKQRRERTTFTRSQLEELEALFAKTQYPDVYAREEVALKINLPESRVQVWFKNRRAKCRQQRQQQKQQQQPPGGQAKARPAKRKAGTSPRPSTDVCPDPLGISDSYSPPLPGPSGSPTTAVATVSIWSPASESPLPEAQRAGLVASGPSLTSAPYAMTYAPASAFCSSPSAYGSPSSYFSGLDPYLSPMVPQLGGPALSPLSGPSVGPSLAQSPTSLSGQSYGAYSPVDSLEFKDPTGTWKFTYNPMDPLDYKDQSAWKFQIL
ETV1, sequence (P50549 whole entry): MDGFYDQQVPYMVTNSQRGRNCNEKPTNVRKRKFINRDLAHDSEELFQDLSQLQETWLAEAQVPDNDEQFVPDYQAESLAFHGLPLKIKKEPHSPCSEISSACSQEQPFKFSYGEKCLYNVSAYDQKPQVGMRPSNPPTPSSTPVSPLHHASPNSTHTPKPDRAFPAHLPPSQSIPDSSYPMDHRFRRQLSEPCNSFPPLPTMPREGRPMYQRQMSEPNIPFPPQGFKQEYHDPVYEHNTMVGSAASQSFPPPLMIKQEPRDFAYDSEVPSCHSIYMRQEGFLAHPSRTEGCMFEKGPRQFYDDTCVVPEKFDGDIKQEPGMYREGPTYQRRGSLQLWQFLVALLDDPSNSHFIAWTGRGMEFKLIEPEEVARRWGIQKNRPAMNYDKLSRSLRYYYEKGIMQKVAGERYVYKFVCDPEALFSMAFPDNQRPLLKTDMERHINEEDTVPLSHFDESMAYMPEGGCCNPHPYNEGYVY
SPIB, sequence (Q01892 whole entry): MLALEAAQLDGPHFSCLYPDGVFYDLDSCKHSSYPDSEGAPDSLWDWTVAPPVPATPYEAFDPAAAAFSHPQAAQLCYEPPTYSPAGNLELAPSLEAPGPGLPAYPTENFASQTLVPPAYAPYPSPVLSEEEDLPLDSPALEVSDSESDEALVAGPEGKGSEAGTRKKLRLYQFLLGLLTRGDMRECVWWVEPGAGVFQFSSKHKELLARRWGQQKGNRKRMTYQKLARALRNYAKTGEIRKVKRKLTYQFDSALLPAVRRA

## TAACGG
FLI1
  binding signal: 1.1 fold enrichment (6-mer frequency, TF over GST control)
ELK1
  binding signal: 1.18 fold enrichment (6-mer frequency, TF over GST control)
GABPA
  binding signal: 1.03 fold enrichment (6-mer frequency, TF over GST control)
ERG
  binding signal: 1.08 fold enrichment (6-mer frequency, TF over GST control)
ELF1
  binding signal: 1.03 fold enrichment (6-mer frequency, TF over GST control)
EHF
  binding signal: 1.14 fold enrichment (6-mer frequency, TF over GST control)
SPI1
  binding signal: 1.21 fold enrichment (6-mer frequency, TF over GST control)
SPIB
  binding signal: 1.13 fold enrichment (6-mer frequency, TF over GST control)
ELK3
  binding signal: 1.03 fold enrichment (6-mer frequency, TF over GST control)
FEV
  binding signal: 1.1 fold enrichment (6-mer frequency, TF over GST control)
ETV5
  binding signal: 1.09 fold enrichment (6-mer frequency, TF over GST control)
HSF1
  binding signal: 1.03 fold enrichment (6-mer frequency, TF over GST control)
SPIC
  binding signal: 1.07 fold enrichment (6-mer frequency, TF over GST control)
ELK4
  binding signal: 1.02 fold enrichment (6-mer frequency, TF over GST control)
ETV2
  binding signal: 1.11 fold enrichment (6-mer frequency, TF over GST control)
CRX
  binding signal: 1.21 fold enrichment (6-mer frequency, TF over GST control)
ETV1
  binding signal: 1.04 fold enrichment (6-mer frequency, TF over GST control)
